15 molecules from PubChem BioAssay can be followed below.

The test system of assay [1] is XIP peptide (Xip251-270) binding. Briefly: XIP fragment 251-270 binding compounds – biochemical, small-molecule microarray, fluorescence 635/667 nm, 0.1 µg/mL protein, primary screen (AID 1182). The note with it: fluorescent protein binding, 635 nm, higher = more signal, called active from +8 up or from −8 down.
Another assay has as its system XIP peptide (Xip251-270). Kind of assay: compounds binding XIP fragment 251-270 – biochemical, small-molecule microarray, fluorescence 635/667 nm, 0.5 µg/mL protein, primary screen (AID 1183). The note with it: fluorescence 635 nm, higher = more signal.
A short description of assay [2]: blood-stage malaria parasite viability loss – strain 3D7, DAPI fluorescence, 100 nL, primary screen (AID 1184).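 Further: parasites grown inside human red blood cells in medium with human serum.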 The note with it: P. falciparum 3D7 growth, 3 d, higher = more signal.
In assay [3] the target is Homeobox protein Hox-A13 (Mus musculus) (UniProt Q62424). Kind of assay: disruptors of Hoxa13 oligonucleotide interaction – biochemical, fluorescence polarization, labeled oligonucleotide, primary screen (AID 1185). The note with it: Hoxa13:DNA binding, 15 min, higher = more signal, called active from +8 up or from −8 down. A general note: In fluorescence polarisation assays a small probe gives low polarisation when free and higher when bound to something large.
Chain of Homeobox protein Hox-A13 (Mus musculus) (Q62424 whole entry, looked up): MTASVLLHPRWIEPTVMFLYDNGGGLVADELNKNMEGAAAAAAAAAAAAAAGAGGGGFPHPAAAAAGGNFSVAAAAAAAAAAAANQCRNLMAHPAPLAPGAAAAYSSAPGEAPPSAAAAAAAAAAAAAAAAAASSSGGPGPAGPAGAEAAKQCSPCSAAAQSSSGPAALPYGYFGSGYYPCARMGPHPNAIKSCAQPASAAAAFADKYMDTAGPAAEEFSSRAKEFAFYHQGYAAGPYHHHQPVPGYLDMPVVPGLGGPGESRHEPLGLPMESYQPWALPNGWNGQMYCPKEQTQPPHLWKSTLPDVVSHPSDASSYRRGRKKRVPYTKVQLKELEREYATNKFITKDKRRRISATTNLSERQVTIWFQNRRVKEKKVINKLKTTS

Assay [4] can be described thus: blockers of DNA damage checkpoint Chk1 activation – imaging, HeLa, hydroxyurea, phospho-Chk1 antibody, percent positive cells, primary screen (AID 1186). The note with it: hydroxyurea-induced phospho-Chk1 immunofluorescence imaging, higher = more signal.
The nature of assay [5]: blockers of DNA damage checkpoint Chk1 activation – imaging, HeLa, hydroxyurea, phospho-Chk1 nuclear intensity, primary screen (AID 1187). The note with it: hydroxyurea-induced phospho-Chk1 immunofluorescence imaging, higher = more signal.

The source made the active and inactive calls. Unless noted, how the calls were made is not given here.

For `CC(C)N1C(=O)C[C@@](C(=O)NCc2ccccc2)(c2ccc([N+](=O)[O-])cc2)[C@H]1c1ccc(CO)cc1`, the composite z-score in assay [1] is 0.168 (inactive); in the assay on XIP peptide (Xip251-270), 0.524. Also, the z-score was -0.688 in assay [2], -1.27 (inactive) in assay [3], -0.293 (inactive) in assay [4] and -0.128 (inactive) in assay [5].

With `C=CCNC(=O)[C@@H]1[C@H]2C(=O)O[C@H](c3ccccc3)[C@H](c3ccccc3)N2[C@H](c2ccccc2OCCO)[C@@]12C(=O)Nc1ccc(C#CC3=CCCCC3)cc12`, the composite z-score was 1.02 (inactive) in assay [1] and 0.691 with XIP peptide (Xip251-270). For the same molecule, the z-score is -2.17 in assay [2], 1.71 (inactive) in assay [3], 0.0372 (inactive) in assay [4] and 0.464 (inactive) in assay [5].

In the case of `CC(C)C[C@@H]1NC(=O)[C@H]2C[C@@H](C(=O)NCCCCCNC(=O)CS)[C@@H](c3cccc(OCCO)c3)N2C1=O`, the values for the composite z-score (in assay [1]; in the assay on XIP peptide (Xip251-270)) were 1.38 (inactive) and 0.713, respectively. In addition, the z-score in assay [2] is -0.159; in assay [3] it was -3.89 (inactive); in assay [4], -0.351 (inactive); in assay [5], 0.184 (inactive).

On to `COC(=O)c1c(CC[C@@H](CO)NC(=O)N[C@@H](Cc2ccccc2)Cn2cc(C3(O)CCCCC3)nn2)oc(C(C)=O)c1C(=O)OC`, for which the composite z-score in assay [1] was 0.295 (inactive); in the assay with XIP peptide (Xip251-270) it was 0.536. Further, the z-score in assay [2] was -2.48; in assay [3], -5.32 (inactive); in assay [4] it was -0.0682 (inactive); in assay [5], -0.145 (inactive).

With `Cc1ccc(S[C@]2(C(=O)NCC(C)C)CC(=O)N(Cc3ccccc3Cl)[C@@H]2c2ccc(CO)cc2)cc1`, the composite z-score in assay [1] is 0.0729 (inactive); in the assay with XIP peptide (Xip251-270), -0.313. In addition, the z-score in assay [2] is 0.423; in assay [3], -2.53 (inactive); in assay [4], 0.259 (inactive); in assay [5], 0.658 (inactive).

Take `CC(C)=CCCC(C)=CC(O)C1C=CC2C(=O)N(c3ccccc3)C(=O)C2N1Nc1ccccc1` (stereo not given): the results for the composite z-score (in assay [1]; with XIP peptide (Xip251-270)) were 0.634 (inactive) and 0.828, respectively. Moreover, the z-score was -0.168 in assay [2], -3.67 (inactive) in assay [3], 0.881 (inactive) in assay [4] and 0.352 (inactive) in assay [5].

In the case of `COCCOC(=O)N1C(=O)[C@@]2(c3ccccc31)[C@H](c1ccc(O)cc1)N1[C@H](c3ccccc3)[C@H](c3ccccc3)OC(=O)[C@H]1[C@@H]2C(=O)N1CCc2cc(OC)c(OC)cc2C1`, the results for the composite z-score (in assay [1]; with XIP peptide (Xip251-270)) were 1.46 (inactive) and 0.794, respectively. The z-score in assay [2] is -1.27; in assay [3], -1.87 (inactive); in assay [4], 0.043 (inactive); in assay [5], 0.361 (inactive).

Turning to `CCOC(=O)C[C@H]1[C@H](OC(=O)c2ccc(-c3ccccc3)cc2)[C@@H](NC(=O)c2ccc(-c3ccccc3)cc2)c2cc(OCCCO)ccc2N1C(=O)Cc1ccc(OC)cc1`, the composite z-score was -0.548 (inactive) in assay [1] and -0.057 with XIP peptide (Xip251-270). For the same molecule, the z-score in assay [2] is 0.555; in assay [3], -1.54 (inactive); in assay [4], -0.0323 (inactive); in assay [5], 0.107 (inactive).

Regarding `COC(=O)[C@@]1(Cc2ccc(F)cc2)[C@H]2c3cc(C(=O)N4CCCC4)n(Cc4cccc5ccccc45)c3C[C@H]2CN1C(=O)c1ccccc1`, the composite z-score is 0.702 (inactive) in assay [1] and 0.0322 in the assay with XIP peptide (Xip251-270). Also, the z-score in assay [2] is -1.74; in assay [3] it was -4.87 (inactive); in assay [4], -0.704 (inactive); in assay [5], -0.576 (inactive).

Turning to `COc1ccc([Si](C)(C)[C@@H]2[C@@H](CCn3cc([C@H](O)c4ccccc4)nn3)O[C@]3(C(=O)N(Cc4ccc(N5C(=O)c6cccc7cccc5c67)cc4)c4ccccc43)[C@H]2C)cc1`, the composite z-score in assay [1] is 1.02 (inactive); with XIP peptide (Xip251-270) it was 0.182. In addition, the z-score in assay [2] is -2.8; in assay [3], 0.474 (inactive); in assay [4], -0.506 (inactive); in assay [5] it was -0.524 (inactive).

As to `Cc1ccc(F)cc1S(=O)(=O)N[C@@H]1CCN(Cc2ccc(-c3ccccc3)cc2)C1`, the figures for the composite z-score (in assay [1]; with XIP peptide (Xip251-270)) were 0.765 (inactive) and 0.479, respectively. Further, the z-score in assay [2] was -1.89; in assay [3], -4.9 (inactive); in assay [4] it was -0.23 (inactive); in assay [5], -0.0784 (inactive).

Consider `COCCOC(=O)N1C(=O)[C@@]2(c3ccccc31)[C@H](C(=O)Nc1nc3ccccc3s1)[C@H]1C(=O)O[C@H](c3ccccc3)[C@H](c3ccccc3)N1[C@@H]2c1ccc(OCCO)cc1`, for which the composite z-score is 0.886 (inactive) in assay [1] and 0.805 with XIP peptide (Xip251-270). In addition, the z-score in assay [2] is -1.13; in assay [3], 0.34 (inactive); in assay [4] it was -0.178 (inactive); in assay [5], -0.249 (inactive).

As to `CCOC(=O)C1=C[C@@H](C(C)C)N(S(=O)(=O)c2ccc(C)cc2)[C@H]1c1ccc(C(C)C)cc1`, the results for the composite z-score (in assay [1]; with XIP peptide (Xip251-270)) were 0.306 (inactive) and -0.109, respectively. Also, the z-score in assay [2] is -1.46; in assay [3] it was -0.549 (inactive); in assay [4], 0.25 (inactive); in assay [5] it was 0.478 (inactive).

For `O=C/C=C/c1ccc2c(c1)OCO2`, the composite z-score in assay [1] was -0.316 (inactive); in the assay on XIP peptide (Xip251-270), -0.232. Besides, the z-score is 0.775 in assay [2], 1.04 (inactive) in assay [3], 0.284 (inactive) in assay [4] and 0.774 (inactive) in assay [5].

Take `Cc1ccc(S[C@]2(C(=O)NCc3ccccc3)CC(=O)N(Cc3ccccc3)[C@@H]2c2ccc(CO)cc2)cc1`: the composite z-score in assay [1] is 0.824 (inactive); with XIP peptide (Xip251-270) it was 0.849. The z-score in assay [2] was 0.101; in assay [3], -2.39 (inactive); in assay [4], -0.0397 (inactive); in assay [5], 0.377 (inactive).
